Screen size: about 350,000 compounds; about 180 (0.051%) were called active. The sample as a whole holds a higher share of actives than the screen did. A number with no mark means an inactive call.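 The calls were made as follows: active = mean inhibition across replicates of 30% or more, whatever share of single replicates reach that level; inconclusive = mean inhibition below 30% while every single replicate reaches 30%; inactive = the rest.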
Each compound was assayed against Protein disulfide-isomerase (Homo sapiens) (UniProt P07237) (assay: blockers of PDI-driven insulin aggregation – biochemical, turbidity, single point, plate reader, primary screen (AID 588391;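 also: absorbance from insulin aggregation driven by PDI reduction with DTT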)). Details: A650, 90 min, at 10 µM, active compounds read high.
Sequence of Protein disulfide-isomerase (Homo sapiens) (P07237 whole entry, looked up): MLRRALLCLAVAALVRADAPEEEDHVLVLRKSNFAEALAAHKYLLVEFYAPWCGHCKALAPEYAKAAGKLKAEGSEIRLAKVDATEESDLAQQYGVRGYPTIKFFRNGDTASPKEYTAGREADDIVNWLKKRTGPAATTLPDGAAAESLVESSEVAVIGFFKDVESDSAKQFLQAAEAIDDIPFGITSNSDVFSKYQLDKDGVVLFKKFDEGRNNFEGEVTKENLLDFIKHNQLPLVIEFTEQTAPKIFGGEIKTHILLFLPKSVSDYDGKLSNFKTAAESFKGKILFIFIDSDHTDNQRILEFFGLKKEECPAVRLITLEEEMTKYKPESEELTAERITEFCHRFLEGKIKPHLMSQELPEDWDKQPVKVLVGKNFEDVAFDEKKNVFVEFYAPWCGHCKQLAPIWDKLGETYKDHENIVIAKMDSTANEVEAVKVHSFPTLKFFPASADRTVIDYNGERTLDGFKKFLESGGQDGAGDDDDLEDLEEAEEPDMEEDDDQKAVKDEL
For `O=C(NCc1cccnc1)c1ccc2nc([C@@H]3O[C@H](CO)[C@H](O)[C@H](O)[C@H]3O)[nH]c2c1`, the inhibition was -7.99%.
For `COCCNc1ncnc2c1ncn2[C@H]1CN(Cc2ccc(OC)cc2)C[C@@H](CO)O1`, the inhibition was -0.829%.
`COc1ccc(CC(N)c2csc(NC(=O)Cc3ccccc3)n2)cc1` (stereo not drawn) gave an inhibition of 8.14%.
`Cc1cccc(CNC(=O)c2sc(=O)n(Cc3ccccc3C)c2C)c1` showed an inhibition of -13.7%.
Work on `COCCNC(=O)C1(C)CCCN(Cc2cccc(F)c2)C1` (stereo not drawn) yielded an inhibition of 1.38%.
For `CC(=O)Nc1cc(-c2ccc(N3CCN(C)CC3)cc2)cn2c(-c3ccc(F)cc3)cnc12`, the inhibition was 0.066%.
With `O=C(NCc1ccco1)c1cccc(-c2ccc3nncn3c2)c1` the inhibition was 3.75%.
Work on `Cc1ccc(CC2(C)C(=O)Nc3ccc(OC(F)(F)F)cc32)cc1` (stereo not drawn) yielded an inhibition of 5.49%.
In the case of `O=CNc1cc(-c2ccc(C(=O)N3CCOCC3)cc2)cn2c(-c3ccc(F)cc3)cnc12`, the inhibition was -18.3%.
`CCc1ccc(OC2(C)CCN(CCOc3ccc(C)cc3)C2)cc1` (stereo not drawn) showed an inhibition of -1.04%.
`CC1(C(=O)NS(=O)(=O)c2cccc(F)c2)CCN1C(=O)c1cccc2ccccc12` (stereo not drawn) showed an inhibition of -12.2%.
`COc1cc(NC(=O)c2cc(-c3ccc(F)cc3OC(C)C)n[nH]2)cc(OC)c1OC` was tested, and the inhibition was -4.94%.
`CCc1nc2c(OCCOc3ccccc3)cccn2c1N(C=O)Cc1ccc(OC)cc1` gave an inhibition of 3.19%.
`CC(=O)OC1CCC2C3CCC4=C(CC(F)C(=O)C4)C3CCC12C` (stereo not drawn) was tested, and the inhibition was 70.6% (active).
With `CCOC(=O)C1CCCN(C(=O)c2ccc(N(C)C)cc2)CC1` (stereo not drawn) the inhibition was -4.95%.
With `CCCC(=O)N1CCC1(C)C(=O)NS(=O)(=O)c1ccc(Cl)cc1` (stereo not drawn) the inhibition was 9.48%.
`CC(=O)Nc1cccc(-c2ccnc3c2CC(C)(C(=O)NCc2ccco2)O3)c1` (stereo not drawn) showed an inhibition of 2.4%.
In the case of `CC(C)(C)CC(=O)Nc1nc(C(N)Cc2ccc(C(F)(F)F)cc2)cs1` (stereo not drawn), the inhibition was -12.3%.
For `COc1ccc(-c2ccc(C(=O)NC(C)C)c3occc23)c(C)c1`, the inhibition was -1.92%.
Work on `CC(C)(C(=O)N1CCC1(C)C(=O)NS(=O)(=O)c1ccc(Br)cc1)c1ccccc1` (stereo not drawn) yielded an inhibition of -3.96%.
Work on `COc1ccc(C2CC(c3cccc(OC)c3)=NN2c2ccc(S(N)(=O)=O)cc2)cc1` (stereo not drawn) yielded an inhibition of -2.45%.
For `Cc1cc(C)n2nc(CNS(=O)(=O)c3c(F)c(F)c(F)c(F)c3F)nc2n1`, the inhibition was 127% (active).
Work on `CCCC/C=C/c1cccc2nncn12` yielded an inhibition of 15.4%.
With `COc1ccc(-c2csc(C(O)c3cccc(Cl)c3)n2)cn1` (stereo not drawn) the inhibition was 8.11%.
With `Cc1ccc(Cn2c(C)c(C(=O)NCc3ccccc3C(F)(F)F)sc2=O)cc1` the inhibition was -2.82%.
Compound `O=C(c1cc(C2CCCCN2S(=O)(=O)c2ccccc2)on1)N1CCOCC1` (stereo not drawn) has an inhibition of -7.54%.
Compound `CC(C)Oc1cc(F)ccc1-c1cc(C(=O)Nc2cccc(Cl)c2)[nH]n1` has an inhibition of 12.1%.
For `Cc1ccc(C(NC(=O)C2CCN(CCOc3ccc(Cl)cc3Cl)CC2)c2ccccn2)cc1` (stereo not drawn), the inhibition was 2.42%.
`COc1ccc2[nH]c3c(C)c4cc[n+](C)cc4c(C)c3c2c1` was tested, and the inhibition was 46.3% (active).
`CC(=O)c1ccc(-c2cnc3c(NC=O)cc(-c4cccc(NS(C)(=O)=O)c4)cn23)cc1` showed an inhibition of 16.7%.
`O=C(NCCO)c1cccc(-c2cccc3nccn23)c1` was tested, and the inhibition was -96.6%.
`O=C(NC(c1ccc(-c2ccccc2)cc1)c1cnccn1)C1CCN(CCOc2ccc(Cl)cc2Cl)CC1` (stereo not drawn) gave an inhibition of 4.84%.
Compound `CCOC(=O)c1c(CN2CCOCC2)n(-c2ccccc2)c2ccc(O)cc12` has an inhibition of 27.2%.
Compound `Cc1nc(C(F)(F)F)ccc1C(=O)N1CCC1(C)C(=O)NS(=O)(=O)c1ccccc1` (stereo not drawn) has an inhibition of -40%.
`CCCC(=O)N1CCC1(C)C(=O)Nc1ccc(-n2cncn2)cc1` (stereo not drawn) showed an inhibition of 4.25%.
In the case of `CCCNC(=O)C1(C)CCCN(C(=O)c2oc3ccccc3c2C)C1` (stereo not drawn), the inhibition was 10.4%.
In the case of `CS(=O)(=O)c1cccc(-c2ccc3nncn3c2)c1`, the inhibition was 1.16%.
Work on `CCNC(=O)C1CCCN(C(=O)c2cc(F)ccc2C)CC1` (stereo not drawn) yielded an inhibition of -2.55%.
Compound `CCOC(=O)c1ccccc1NC(=O)COC(=O)C(Cc1c[nH]c2ccccc12)NC(C)=O` (stereo not drawn) has an inhibition of 5.96%.
With `CC(=O)Nc1cc(-c2ccccc2N(C)C)cn2c(-c3ccc(F)c(Cl)c3)cnc12` the inhibition was -1.53%.
Compound `COc1ccc(-c2cc(NC=O)c3ncc(-c4cc(OC)c(OC)c(OC)c4)n3c2)c(OC)c1` has an inhibition of 2.23%.
Work on `CC1(C(=O)Nc2cccc3c2CCCC3)CCN1C(=O)CCc1ccc(Cl)cc1Cl` (stereo not drawn) yielded an inhibition of -3.08%.
For `CC1(Oc2ccccc2-c2ccno2)CCN(Cc2ccc(-c3ccccc3)o2)C1` (stereo not drawn), the inhibition was 15.2%.
For `CCc1nc2ccc(C(=O)N(C)CCN(C)C)cn2c1N(CC)CCOC`, the inhibition was 12.7%.
Compound `NC(Cc1ccccc1)c1csc(Nc2cc(Oc3ccccc3)ncn2)n1` (stereo not drawn) has an inhibition of 0.811%.
With `O=C(Nc1nnc([C@H]2C[C@H](O)[C@@H](CO)O2)s1)c1cccc(Cl)c1` the inhibition was 12.3%.
With `OC(c1ccc(Cl)cc1)c1ncc(-c2ccc(Cl)cc2)[nH]1` (stereo not drawn) the inhibition was -6.36%.
Work on `O=C(/C=C/c1ccc(Cl)cc1)N1CCN(c2ccccc2[N+](=O)[O-])CC1` yielded an inhibition of -3.05%.
`CC1(C(=O)Nc2cccc(Oc3ccccc3)c2)CCN1Cc1ccccc1Cl` (stereo not drawn) showed an inhibition of 8.27%.
`COc1ccccc1CNC(=O)c1cc(-c2cc(F)ccc2OC)n[nH]1` showed an inhibition of -13.3%.
With `CCOc1cc(N2CCOCC2)c(OCC)cc1NC(=O)c1ccc(C)s1` the inhibition was -4.12%.
With `O=C(CCc1n[nH]c(=O)[nH]c1=O)N/N=C/c1ccc(Br)o1` the inhibition was 2.19%.
Compound `COc1cccc(CNc2nc(NCc3ccccc3OC)nc3ccsc23)c1` has an inhibition of -20.9%.
For `Cc1cccc(C)c1Cn1c(C)c(C(=O)NCc2cccc(Cl)c2)sc1=O`, the inhibition was 12.4%.
With `CC(C)Oc1cc(F)ccc1-c1cc(C(=O)Nc2ccc(F)cc2)[nH]n1` the inhibition was 10.8%.
In the case of `Cc1ccccc1Cn1c(C)c(C(=O)NCc2cccc(C(F)(F)F)c2)sc1=O`, the inhibition was -0.337%.
In the case of `CCOc1cc(N2CCOCC2)c(OCC)cc1NC(=O)COC(=O)[C@H](Cc1c[nH]c2ccccc12)NC(C)=O`, the inhibition was 44.5% (active).
`CCNC(=O)C1(C)CCN(Cc2ccc(C(=O)OCC)o2)C1` (stereo not drawn) gave an inhibition of 8.45%.
In the case of `CCc1nc2ccc(C(=O)Nc3cc(-c4ccccc4)ccc3OC)cn2c1N(CC)CC(=O)N(C)C`, the inhibition was -5.43%.
With `Cc1cc(C)n2nc(C(=O)NC(C)(C)C)nc2n1` the inhibition was 0.598%.
`CCc1ccc2c(c1)NC(=O)C2(C)Cc1ccc(OC(F)(F)F)cc1` (stereo not drawn) showed an inhibition of 8.05%.
In the case of `O=C(CSc1nc2cccc(F)c2c(=O)n1-c1ccccc1)Nc1ccc2c(c1)CCC2`, the inhibition was -4.77%.
`CCc1nc2ccc(C(=O)Nc3ccc(OC)c(OC)c3)cn2c1N(C)C(=O)c1cccc(OC)c1` showed an inhibition of 10.6%.
`COc1ccc(C(=O)N2CCCCC2c2cc(C(=O)Nc3ccccc3)no2)cc1` (stereo not drawn) showed an inhibition of -4.91%.
`Cn1c(Nc2ccc(F)cc2)nc2cc(-c3ccsc3)sc2c1=O` gave an inhibition of -4.93%.
`Cc1nc(C(F)(F)F)ccc1C(=O)N1CCC1(C)C(=O)NS(=O)(=O)c1ccc(F)cc1F` (stereo not drawn) was tested, and the inhibition was -2.79%.
`COc1ccc(OC)c(NC(=O)C2(C)CCN2C(=O)Cc2ccccc2)c1` (stereo not drawn) was tested, and the inhibition was 0.456%.
In the case of `CC1(C(=O)NCc2cccc3ccccc23)CCN1Cc1ccc(-c2ccccc2)o1` (stereo not drawn), the inhibition was -7.12%.
With `CCCNC(=O)C1(C)CCN(Cc2csc(-c3ccc(Cl)cc3)n2)C1` (stereo not drawn) the inhibition was 14.3%.
Compound `CCCNC(=O)c1cc(C2CCCCN2S(=O)(=O)c2ccc(C#N)cc2)on1` (stereo not drawn) has an inhibition of 9%.
With `CCCOc1ccc(F)cc1-c1cc(C(=O)Nc2ccc(F)cc2)[nH]n1` the inhibition was 5.38%.
`CCCNC(=O)C1(C)CCN(C(=O)c2ccccc2OC(F)(F)F)C1` (stereo not drawn) was tested, and the inhibition was 12.9%.
In the case of `CC(O)(c1cccc(F)c1)c1nc(-c2ccc3c(c2)OCO3)cs1` (stereo not drawn), the inhibition was 0.825%.
For `O=C(NCc1cccc(C(F)(F)F)c1)c1ccc2sc(COCCO)nc2c1`, the inhibition was -1.75%.
In the case of `CC(=O)Nc1cc(-c2ccccc2F)cn2c(-c3cccc(C(F)(F)F)c3)cnc12`, the inhibition was 0.488%.
In the case of `OC(c1ccccc1)c1nc(/C=C/c2ccc(C(F)(F)F)cc2)cs1` (stereo not drawn), the inhibition was -51.4%.
In the case of `CCCCN(C=O)c1c(CC)nc2c(OCCC3CCCCC3)cccn12`, the inhibition was -6.94%.
`COc1ccc(C(C)(NC(C)=O)c2nc(-c3ccc(S(C)(=O)=O)cc3)cs2)cc1` (stereo not drawn) showed an inhibition of 4.43%.
`NCCCNC(=S)NCCCN(Cc1ccc(Cl)cc1)c1ccc(Br)cn1` gave an inhibition of 22.2%.
In the case of `OC[C@@H]1CN(Cc2ccc(-c3ccccc3)cc2)C[C@H](n2cnc3c(NC4CCCC4)ncnc32)O1`, the inhibition was -2.96%.
In the case of `CC(=O)Nc1ccc(-c2ccnc3c2CC(C(=O)NC(C)C)O3)cc1` (stereo not drawn), the inhibition was -7.94%.
Compound `COc1cccc(CNc2nc3cc(-c4csc5ccccc45)sc3c(=O)n2C)c1` has an inhibition of -2.68%.
Work on `COc1cccc(-c2cnc(C(O)c3ccccc3OC)[nH]2)c1` (stereo not drawn) yielded an inhibition of 10.9%.
`Cc1cccc(-c2cnc(C(O)c3cc(C)cc(C)c3)[nH]2)c1` (stereo not drawn) was tested, and the inhibition was 8.93%.
For `CCOCCC(=O)Nc1ccc2c(c1)c(=O)n(C)n2-c1ccc2ccccc2c1`, the inhibition was -6.74%.
With `CCNC(=S)Nc1ccc2c(c1)c(=O)n(C)n2Cc1ccc(Cl)cc1` the inhibition was 7.91%.
With `OCCN1CCN(c2ncnc3c2ncn3[C@H]2CN(Cc3ccco3)C[C@@H](CO)O2)CC1` the inhibition was -4.02%.
With `CCOC(=O)c1c(-c2ccccc2)oc2ccc(OCC(=O)NN)cc12` the inhibition was -2.38%.
